For one sequence, binding signal results are on record in publication PMC7862700, “An all-to-all approach to the identification of sequence-specific readers for epigenetic DNA modifications on cytosine”.

Common to all, as to assay: DAPPL (digital affinity profiling via proximity ligation, sequencing); 10 mM Tris-HCl pH 7.5, 50 mM NaCl, 1 mM DTT, 4% glycerol, room temperature, 30 min; GST-TFs on glutathione beads, 16-mer random dsDNA library, 0.1% formaldehyde crosslink after washing; high values mean tight binding
One test deals with T1, FEV (Homo sapiens, UniProt Q99581 1-238).
T1 sequence: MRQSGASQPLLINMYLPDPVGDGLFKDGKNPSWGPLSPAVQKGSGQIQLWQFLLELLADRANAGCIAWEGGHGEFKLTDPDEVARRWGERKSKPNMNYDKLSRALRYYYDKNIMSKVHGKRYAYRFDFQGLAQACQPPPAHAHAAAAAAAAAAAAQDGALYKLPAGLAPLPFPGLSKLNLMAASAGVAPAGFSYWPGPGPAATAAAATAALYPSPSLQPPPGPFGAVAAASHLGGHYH
The conditions noted are these: protein: recombinant; tags: N-terminal GST; dsDNA, one strand shown. The procedure, abridged:
(§1)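 Beads coated with glutathione captured GST-fused human transcription factors that had been expressed in yeast, and the factors were then given DNA barcodes and pooled with a tag-only sample. The pools were incubated with 200 nmole of a random double-stranded 16-mer DNA library in Tris/NaCl/DTT/glycerol buffer for 30 min at room temperature, washed, crosslinked with 0.1% formaldehyde and proximity-ligated with BsaI/T4 ligase at 37 °C for 1 h. PCR amplification and Illumina NextSeq500 sequencing came last. Binding signal is each hexamer's read frequency for a factor divided by its frequency for the tag-only sample.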

Another test has as its target ETV5 (Homo sapiens, UniProt P41161 1-510). The conditions noted are these: protein: recombinant; tags: N-terminal GST; dsDNA, one strand shown. Summed up:
as §1

A further test has as its target HSF1 (Homo sapiens, UniProt Q00613 1-529). The conditions noted are these: protein: recombinant; tags: N-terminal GST; chain copies: 3; dsDNA, one strand shown. The procedure, abridged: as §1
The next test concerns the target T2, SPIC (Homo sapiens, UniProt Q8N5J4 1-248).
T2 sequence: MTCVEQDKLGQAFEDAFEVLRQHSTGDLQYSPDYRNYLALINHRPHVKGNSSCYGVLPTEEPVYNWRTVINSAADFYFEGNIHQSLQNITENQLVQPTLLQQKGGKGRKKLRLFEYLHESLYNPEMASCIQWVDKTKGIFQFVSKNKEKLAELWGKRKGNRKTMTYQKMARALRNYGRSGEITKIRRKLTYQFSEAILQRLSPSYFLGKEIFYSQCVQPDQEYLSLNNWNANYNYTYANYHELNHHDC
The conditions noted are these: protein: recombinant; tags: N-terminal GST; dsDNA, one strand shown. Summed up: as §1

Another test deals with ELF4 (Homo sapiens, UniProt Q99607 1-663). The conditions noted are these: protein: recombinant; tags: N-terminal GST; dsDNA, one strand shown. The procedure, abridged: as §1
For the next test, the target named is T3, ELK4 (Homo sapiens, UniProt P28324-2 1-405).
T3 sequence: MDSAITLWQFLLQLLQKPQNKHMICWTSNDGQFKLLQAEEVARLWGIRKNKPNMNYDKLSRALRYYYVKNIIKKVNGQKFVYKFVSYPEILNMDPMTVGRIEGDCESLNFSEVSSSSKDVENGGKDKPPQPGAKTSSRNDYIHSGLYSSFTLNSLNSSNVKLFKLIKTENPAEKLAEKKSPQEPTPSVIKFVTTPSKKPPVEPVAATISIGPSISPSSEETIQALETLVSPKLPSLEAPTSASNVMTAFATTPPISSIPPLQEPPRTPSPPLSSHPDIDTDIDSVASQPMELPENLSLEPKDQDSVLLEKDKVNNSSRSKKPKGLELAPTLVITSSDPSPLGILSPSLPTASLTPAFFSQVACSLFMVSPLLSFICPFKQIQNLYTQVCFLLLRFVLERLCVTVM
The conditions noted are these: protein: recombinant; tags: N-terminal GST; dsDNA, one strand shown. The procedure, abridged:
as §1

The target of another test is T4, ETV2 (Homo sapiens, UniProt O00321 1-342).
T4 sequence: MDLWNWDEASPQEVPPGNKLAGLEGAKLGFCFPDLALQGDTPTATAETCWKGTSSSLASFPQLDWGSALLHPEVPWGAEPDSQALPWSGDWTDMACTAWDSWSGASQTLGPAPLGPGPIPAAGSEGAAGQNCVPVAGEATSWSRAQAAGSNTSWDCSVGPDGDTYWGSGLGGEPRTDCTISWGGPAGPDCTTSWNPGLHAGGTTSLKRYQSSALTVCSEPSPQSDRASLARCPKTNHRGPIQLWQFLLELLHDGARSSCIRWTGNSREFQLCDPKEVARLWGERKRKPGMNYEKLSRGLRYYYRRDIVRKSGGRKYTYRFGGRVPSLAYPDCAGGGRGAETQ
The conditions noted are these: protein: recombinant; tags: N-terminal GST; dsDNA, one strand shown. The procedure, abridged: as §1

The target in another test is T5, ELF3 (Homo sapiens, UniProt P78545 1-371).
T5 sequence: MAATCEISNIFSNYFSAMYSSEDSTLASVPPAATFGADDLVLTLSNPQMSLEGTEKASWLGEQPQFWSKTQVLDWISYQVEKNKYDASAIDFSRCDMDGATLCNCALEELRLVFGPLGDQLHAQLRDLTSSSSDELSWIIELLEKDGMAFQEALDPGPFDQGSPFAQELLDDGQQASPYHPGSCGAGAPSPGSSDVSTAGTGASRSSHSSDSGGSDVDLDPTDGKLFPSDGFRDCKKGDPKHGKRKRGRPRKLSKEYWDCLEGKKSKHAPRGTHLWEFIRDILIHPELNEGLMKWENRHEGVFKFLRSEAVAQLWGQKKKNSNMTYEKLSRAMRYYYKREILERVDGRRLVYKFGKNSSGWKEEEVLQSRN
The conditions noted are these: protein: recombinant; tags: N-terminal GST; dsDNA, one strand shown. The procedure, abridged: as §1

The next test concerns the target CRX (Homo sapiens, UniProt O43186 1-299). The conditions noted are these: protein: recombinant; tags: N-terminal GST; dsDNA, one strand shown. Summed up:
as §1

The next test deals with ETV1 (Homo sapiens, UniProt P50549 1-477). The conditions noted are these: protein: recombinant; tags: N-terminal GST; dsDNA, one strand shown. The procedure, abridged:
as §1

Another test has as its target T6, ERF (Homo sapiens, UniProt P50548 1-548).
T6 sequence: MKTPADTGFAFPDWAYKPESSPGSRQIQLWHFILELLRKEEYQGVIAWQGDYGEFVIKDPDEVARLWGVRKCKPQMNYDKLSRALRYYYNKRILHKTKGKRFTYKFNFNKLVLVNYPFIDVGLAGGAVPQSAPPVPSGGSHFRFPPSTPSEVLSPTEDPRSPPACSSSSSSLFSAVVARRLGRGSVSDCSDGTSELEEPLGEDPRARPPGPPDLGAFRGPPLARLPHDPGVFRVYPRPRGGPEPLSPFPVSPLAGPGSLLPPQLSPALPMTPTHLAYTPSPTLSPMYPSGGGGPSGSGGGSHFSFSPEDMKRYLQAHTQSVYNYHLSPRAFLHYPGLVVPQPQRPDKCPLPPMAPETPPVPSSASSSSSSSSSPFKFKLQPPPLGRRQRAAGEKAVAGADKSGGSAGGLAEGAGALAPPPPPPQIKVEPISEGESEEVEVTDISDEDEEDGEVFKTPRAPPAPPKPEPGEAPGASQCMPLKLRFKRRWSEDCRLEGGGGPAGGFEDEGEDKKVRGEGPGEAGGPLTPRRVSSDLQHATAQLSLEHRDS
The conditions noted are these: protein: recombinant; tags: N-terminal GST; dsDNA, one strand shown. Summed up:
as §1

The next test concerns the target T7, ETV3L (Homo sapiens, UniProt Q6ZN32 1-361).
T7 sequence: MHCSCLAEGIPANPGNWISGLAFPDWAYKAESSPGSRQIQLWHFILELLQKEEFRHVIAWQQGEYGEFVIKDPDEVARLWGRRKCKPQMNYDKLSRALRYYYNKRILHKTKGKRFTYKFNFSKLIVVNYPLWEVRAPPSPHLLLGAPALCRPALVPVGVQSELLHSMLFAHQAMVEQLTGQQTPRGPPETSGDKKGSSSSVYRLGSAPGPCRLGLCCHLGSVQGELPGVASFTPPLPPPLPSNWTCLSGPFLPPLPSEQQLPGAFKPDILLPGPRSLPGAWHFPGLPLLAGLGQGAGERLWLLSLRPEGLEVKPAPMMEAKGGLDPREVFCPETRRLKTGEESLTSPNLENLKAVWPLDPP
The conditions noted are these: protein: recombinant; tags: N-terminal GST; dsDNA, one strand shown. The procedure, abridged: as §1

The target of another test is T8, ETS2 (Homo sapiens, UniProt P15036 1-469).
T8 sequence: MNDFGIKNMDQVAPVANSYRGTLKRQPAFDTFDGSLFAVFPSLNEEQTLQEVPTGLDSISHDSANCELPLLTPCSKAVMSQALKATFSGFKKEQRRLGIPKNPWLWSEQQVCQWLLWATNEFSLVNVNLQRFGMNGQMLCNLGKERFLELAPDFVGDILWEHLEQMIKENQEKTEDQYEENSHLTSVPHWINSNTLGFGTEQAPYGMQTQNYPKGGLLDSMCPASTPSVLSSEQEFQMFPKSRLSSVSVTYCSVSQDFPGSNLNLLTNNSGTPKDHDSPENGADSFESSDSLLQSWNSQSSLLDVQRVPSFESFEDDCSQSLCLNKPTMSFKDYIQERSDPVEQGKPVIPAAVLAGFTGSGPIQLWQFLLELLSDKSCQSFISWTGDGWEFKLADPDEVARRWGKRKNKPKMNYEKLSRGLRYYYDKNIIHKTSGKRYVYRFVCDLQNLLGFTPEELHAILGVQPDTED
The conditions noted are these: protein: recombinant; tags: N-terminal GST; dsDNA, one strand shown. Summed up:
as §1

Another test addresses T9, SPDEF (Homo sapiens, UniProt O95238 1-335).
T9 sequence: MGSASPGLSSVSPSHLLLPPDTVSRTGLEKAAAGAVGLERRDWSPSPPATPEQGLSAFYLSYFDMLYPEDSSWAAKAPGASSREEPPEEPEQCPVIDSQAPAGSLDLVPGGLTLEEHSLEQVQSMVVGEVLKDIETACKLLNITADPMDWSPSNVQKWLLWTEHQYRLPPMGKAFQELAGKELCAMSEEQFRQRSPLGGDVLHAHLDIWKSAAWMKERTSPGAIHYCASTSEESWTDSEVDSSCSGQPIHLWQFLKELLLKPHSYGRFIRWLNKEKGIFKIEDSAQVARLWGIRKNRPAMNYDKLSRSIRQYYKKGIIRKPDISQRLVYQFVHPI
The conditions noted are these: protein: recombinant; tags: N-terminal GST; dsDNA, one strand shown. The procedure, abridged:
as §1

In another test the target is T10, ETV7 (Homo sapiens, UniProt Q9Y603 1-341).
T10 sequence: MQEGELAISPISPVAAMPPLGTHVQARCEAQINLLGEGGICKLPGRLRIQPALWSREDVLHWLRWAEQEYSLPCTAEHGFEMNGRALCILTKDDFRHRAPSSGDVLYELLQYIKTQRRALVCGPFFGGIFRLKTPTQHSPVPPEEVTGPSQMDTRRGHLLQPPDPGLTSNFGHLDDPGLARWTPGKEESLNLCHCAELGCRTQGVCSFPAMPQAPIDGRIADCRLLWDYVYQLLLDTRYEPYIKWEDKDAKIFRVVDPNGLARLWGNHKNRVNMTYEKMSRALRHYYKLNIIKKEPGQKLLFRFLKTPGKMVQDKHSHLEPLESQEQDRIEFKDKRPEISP
The conditions noted are these: protein: recombinant; tags: N-terminal GST; dsDNA, one strand shown. Summed up:
as §1

The next test concerns the target T11, ELF5 (Homo sapiens, UniProt Q9UKW6-2 1-255).
T11 sequence: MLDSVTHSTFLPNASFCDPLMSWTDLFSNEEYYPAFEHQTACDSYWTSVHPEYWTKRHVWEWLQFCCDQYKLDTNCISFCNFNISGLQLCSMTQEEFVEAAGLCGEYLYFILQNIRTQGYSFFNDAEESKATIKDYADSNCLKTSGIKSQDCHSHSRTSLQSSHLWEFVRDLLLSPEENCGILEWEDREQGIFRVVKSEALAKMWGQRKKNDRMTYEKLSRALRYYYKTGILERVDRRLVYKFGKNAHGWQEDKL
The conditions noted are these: protein: recombinant; tags: N-terminal GST; dsDNA, one strand shown. The procedure, abridged:
as §1

In a further test the target is T12, ETV3 (Homo sapiens, UniProt P41162-2 1-143).
T12 sequence: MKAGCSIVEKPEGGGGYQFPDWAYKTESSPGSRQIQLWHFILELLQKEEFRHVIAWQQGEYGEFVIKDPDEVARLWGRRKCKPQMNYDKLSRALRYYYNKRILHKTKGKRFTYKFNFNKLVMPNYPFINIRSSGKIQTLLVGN
The conditions noted are these: protein: recombinant; tags: N-terminal GST; dsDNA, one strand shown. Summed up:
as §1

The target of a further test is ETV6 (Homo sapiens, UniProt P41212 1-452). The conditions noted are these: protein: recombinant; tags: N-terminal GST; dsDNA, one strand shown. The procedure, abridged: as §1
Sequence of ETV6 (P41212 whole entry): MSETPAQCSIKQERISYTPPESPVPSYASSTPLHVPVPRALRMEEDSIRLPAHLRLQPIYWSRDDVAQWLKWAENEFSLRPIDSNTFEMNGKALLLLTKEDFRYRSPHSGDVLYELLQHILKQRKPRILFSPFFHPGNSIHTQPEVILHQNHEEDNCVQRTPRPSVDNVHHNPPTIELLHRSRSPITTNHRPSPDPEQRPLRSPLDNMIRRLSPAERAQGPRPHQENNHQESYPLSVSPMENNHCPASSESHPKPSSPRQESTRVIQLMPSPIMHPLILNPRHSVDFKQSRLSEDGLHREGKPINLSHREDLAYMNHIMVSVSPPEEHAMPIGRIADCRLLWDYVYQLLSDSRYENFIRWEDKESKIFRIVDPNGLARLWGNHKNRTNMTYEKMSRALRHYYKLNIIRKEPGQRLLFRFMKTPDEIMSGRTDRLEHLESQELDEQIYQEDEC

Sequence of CRX (O43186 whole entry): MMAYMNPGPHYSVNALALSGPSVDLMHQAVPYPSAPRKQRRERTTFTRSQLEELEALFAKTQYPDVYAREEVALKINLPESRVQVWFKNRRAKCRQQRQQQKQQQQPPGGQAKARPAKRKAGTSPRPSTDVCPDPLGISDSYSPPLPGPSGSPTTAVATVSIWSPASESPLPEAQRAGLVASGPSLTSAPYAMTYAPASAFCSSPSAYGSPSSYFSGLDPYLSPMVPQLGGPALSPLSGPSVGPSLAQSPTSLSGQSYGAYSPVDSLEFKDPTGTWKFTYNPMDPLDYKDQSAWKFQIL
Sequence of HSF1 (Q00613 whole entry): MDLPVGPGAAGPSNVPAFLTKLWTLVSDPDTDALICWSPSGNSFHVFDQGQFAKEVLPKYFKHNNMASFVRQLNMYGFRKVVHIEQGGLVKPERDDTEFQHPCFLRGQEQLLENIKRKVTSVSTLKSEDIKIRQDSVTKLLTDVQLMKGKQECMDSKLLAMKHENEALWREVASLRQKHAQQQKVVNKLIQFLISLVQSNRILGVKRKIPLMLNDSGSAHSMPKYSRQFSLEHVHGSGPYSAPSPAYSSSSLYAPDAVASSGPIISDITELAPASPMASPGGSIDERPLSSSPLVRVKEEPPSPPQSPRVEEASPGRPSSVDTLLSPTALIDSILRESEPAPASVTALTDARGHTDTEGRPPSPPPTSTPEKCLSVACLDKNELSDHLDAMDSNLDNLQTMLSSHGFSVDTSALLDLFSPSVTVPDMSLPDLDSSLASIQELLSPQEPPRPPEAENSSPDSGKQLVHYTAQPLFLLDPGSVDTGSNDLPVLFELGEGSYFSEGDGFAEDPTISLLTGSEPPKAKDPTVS
Sequence of ELF4 (Q99607 whole entry): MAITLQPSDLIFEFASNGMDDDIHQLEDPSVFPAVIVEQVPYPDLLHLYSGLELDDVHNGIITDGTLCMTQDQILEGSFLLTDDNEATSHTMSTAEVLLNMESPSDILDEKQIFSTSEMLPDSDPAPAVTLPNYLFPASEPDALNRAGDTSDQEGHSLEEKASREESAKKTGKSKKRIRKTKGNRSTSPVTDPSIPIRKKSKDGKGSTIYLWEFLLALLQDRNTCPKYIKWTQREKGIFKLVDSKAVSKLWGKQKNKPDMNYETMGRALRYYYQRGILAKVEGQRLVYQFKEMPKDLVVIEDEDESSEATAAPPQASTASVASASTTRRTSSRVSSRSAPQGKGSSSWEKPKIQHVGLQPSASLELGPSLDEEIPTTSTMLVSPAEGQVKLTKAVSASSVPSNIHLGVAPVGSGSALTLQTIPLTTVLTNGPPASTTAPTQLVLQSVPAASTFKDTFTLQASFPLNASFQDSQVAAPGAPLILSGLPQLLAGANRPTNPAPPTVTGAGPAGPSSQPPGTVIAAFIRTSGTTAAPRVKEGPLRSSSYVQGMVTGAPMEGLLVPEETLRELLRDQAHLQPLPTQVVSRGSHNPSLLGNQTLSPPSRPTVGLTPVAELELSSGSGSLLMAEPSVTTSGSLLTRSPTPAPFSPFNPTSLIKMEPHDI
Sequence of ETV1 (P50549 whole entry): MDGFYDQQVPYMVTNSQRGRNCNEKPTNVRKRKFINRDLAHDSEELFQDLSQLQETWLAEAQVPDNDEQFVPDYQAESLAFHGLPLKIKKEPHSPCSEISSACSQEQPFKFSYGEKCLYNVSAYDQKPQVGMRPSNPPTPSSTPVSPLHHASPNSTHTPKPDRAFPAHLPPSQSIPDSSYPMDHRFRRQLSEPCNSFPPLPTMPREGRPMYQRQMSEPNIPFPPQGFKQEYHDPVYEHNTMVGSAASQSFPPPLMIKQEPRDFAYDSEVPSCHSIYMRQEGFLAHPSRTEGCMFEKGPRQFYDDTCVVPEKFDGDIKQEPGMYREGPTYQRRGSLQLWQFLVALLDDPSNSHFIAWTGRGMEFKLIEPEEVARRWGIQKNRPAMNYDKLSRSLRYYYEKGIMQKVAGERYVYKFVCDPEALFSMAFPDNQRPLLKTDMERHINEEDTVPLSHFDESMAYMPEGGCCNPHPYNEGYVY
Sequence of ETV5 (P41161 whole entry): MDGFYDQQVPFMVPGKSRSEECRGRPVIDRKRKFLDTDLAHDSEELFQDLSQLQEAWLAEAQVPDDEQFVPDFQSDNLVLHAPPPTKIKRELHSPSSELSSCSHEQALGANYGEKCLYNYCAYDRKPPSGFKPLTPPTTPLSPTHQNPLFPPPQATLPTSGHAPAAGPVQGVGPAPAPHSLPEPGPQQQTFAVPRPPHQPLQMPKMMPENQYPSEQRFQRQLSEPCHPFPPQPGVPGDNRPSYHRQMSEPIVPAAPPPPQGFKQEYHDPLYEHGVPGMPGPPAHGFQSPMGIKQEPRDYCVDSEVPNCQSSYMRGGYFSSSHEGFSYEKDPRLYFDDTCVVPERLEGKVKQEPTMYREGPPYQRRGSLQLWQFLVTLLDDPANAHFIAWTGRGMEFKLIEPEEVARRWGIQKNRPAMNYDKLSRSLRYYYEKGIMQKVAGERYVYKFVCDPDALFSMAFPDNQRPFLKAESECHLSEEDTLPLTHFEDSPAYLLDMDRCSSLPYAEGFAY

With AAACTC, the binding signal is 1.18 fold enrichment (6-mer frequency, TF over GST control) with FEV; 1.22 fold enrichment (6-mer frequency, TF over GST control) in the test with ETV5; 1.18 fold enrichment (6-mer frequency, TF over GST control) in the test with HSF1; 1.26 fold enrichment (6-mer frequency, TF over GST control) with SPIC; 1.22 fold enrichment (6-mer frequency, TF over GST control) with ELF4; 1.04 fold enrichment (6-mer frequency, TF over GST control) with ELK4. The binding signal with ETV2 is 1.3 fold enrichment (6-mer frequency, TF over GST control); with ELF3 it was 1.25 fold enrichment (6-mer frequency, TF over GST control); with CRX, 1.18 fold enrichment (6-mer frequency, TF over GST control); with ETV1, 1.22 fold enrichment (6-mer frequency, TF over GST control); in the test with ERF, 1.24 fold enrichment (6-mer frequency, TF over GST control); in the test with ETV3L it was 1.17 fold enrichment (6-mer frequency, TF over GST control). In addition, the binding signal in the test with ETS2 was 1.19 fold enrichment (6-mer frequency, TF over GST control); with SPDEF it was 1.07 fold enrichment (6-mer frequency, TF over GST control); with ETV7, 1.24 fold enrichment (6-mer frequency, TF over GST control); with ELF5 it was 1.21 fold enrichment (6-mer frequency, TF over GST control); with ETV3, 1.15 fold enrichment (6-mer frequency, TF over GST control); with ETV6 it was 1.25 fold enrichment (6-mer frequency, TF over GST control).
